Source: PubChem BioAssay (National Center for Advancing Translational Sciences (NCATS))
BAZ2B block = qHTS Assay for Inhibitors of BAZ2B | Bromodomain adjacent to zinc finger domain protein 2B (Homo sapiens), Q9UIF8 | AlphaScreen BAZ2B-H3K14Ac peptide displacement | Potency, µM (titrated, usually from 114 µM), for the others: at the top dose activity change, negative = inhibition, usual class: inhibitors | 360,000 tested, 4.4% active | AID 504333, 2011; also: potency is read from the fitted curve at half-maximal effect; % is scaled to controls: 0 for no effect and ±100 for the full control effect; nearly all actives have a fitted effect of over 60% in size
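AlphaScreen luminescence quantifies BAZ2B engagement of H3K14Ac peptide; the protein and biotinylated peptide are both at 50 nM final, buffer PBS pH 7.4 with 0.01% Tween-20, all steps at room temperature.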
G9a inh = qHTS Assay for Inhibitors of Histone Lysine Methyltransferase G9a | Histone-lysine N-methyltransferase EHMT2 (Homo sapiens), Q96KQ7 | G9a H3K9 monomethylation, AlphaScreen, 2 h | Potency, µM (top dose mostly 102 µM), without a hit: at the top dose activity, negative = inhibition, actives largely listed as inhibitors | 350,000 tested, 8.8% active | AID 504332, 2011; also: potency is read from the fitted curve at half-maximal effect; % is scaled to controls: 0 for no effect and ±100 for the full control effect; nearly all actives have a fitted effect of over 75% in size
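Readings reflect AlphaScreen signal from monomethyl-H3K9 antibody detection. HMT at 20 nM; substrate b-H3K9 500 nM; cofactor SAM 20 uM; 2 h RT reaction; compounds tested as titrations in qHTS with 15 min preincubation.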
CtBP-E1A inh = qHTS Assay for Inhibitors of the CtBP/E1A Interaction | AlphaScreen GST-E1A/His-CtBP binding, 1536-well; stronger effect = lower value | 340,000 tested, 0.49% active | activity change, % (test concentration not listed) | CtBP / adenovirus E1A interaction (AlphaScreen); in the data active = activity change below about -65%; inconclusive = mostly about -30% to -63%; also: % is scaled to controls: 0 for no effect and ±100 for the full control effect
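In 5 uL wells, 23 nL compound meets equimolar GST-E1A and His-CtBP (5X stock 125 nM each) for 2 h, 37 °C. Beads (5X, 50 ug/mL) then 1 h, 37 °C, dark.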
HP1b chromo inh = HTS for Inhibitors of HP1-beta Chromodomain Interactions with Methylated Histone Tails; Chromobox protein homolog 1 (Homo sapiens), P83916; AlphaScreen HP1-beta / biotin-H3K9me3 peptide binding; Potency, µM (doses to about 114 µM), for the others: top-dose activity change, negative = inhibition, hits mostly inhibitors; 390,000 tested, 0.56% active; also: potency is read from the fitted curve at half-maximal effect; nearly all actives have a fitted effect of over 70% in size
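HP1-beta protein (50 nM final) preincubated 30 min at room temperature with biotinylated H3(1-18)K9me3 peptide (50 nM) in PBS pH 7.4, 0.01% Tween-20, then compound added for 30 min. AlphaScreen streptavidin donor/nickel chelate acceptor beads (10 ug/mL final), 30 min dark, luminescence read.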
Six1-Eya2 blk = qHTS Assay for Inhibitors of the Six1/Eya2 Interaction; activity change, % (test concentration not listed); AlphaScreen GST-Six1/His-Eya2 binding, biochemical; stronger effect = lower value; 360,000 tested, 0.56% active; in the data active = activity change below about -65%; inconclusive = mostly about -30% to -63%; also: % is scaled to controls: 0 for no effect and ±100 for the full control effect
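Six1/Eya2 binding was read as AlphaScreen signal after compounds were pinned into GST-Six1 plus His-tagged Eya2 (5X stock 250/500 nM) in pH 8.0 Tris/NaCl/TCEP buffer, beads added, then incubated 1 h, 37 C, dark.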
JMJD2A Tudor = qHTS Assay for Inhibitors of JMJD2A-Tudor Domain; 390,000 tested, 4.4% active; Potency, µM (highest dose often 114 µM), for the others: at the top dose activity change, negative = inhibition, hits mostly inhibitors; Lysine-specific demethylase 4A (Homo sapiens), O75164; AID 504339, 2011; AlphaScreen JMJD2A-Tudor / H3K4me3 peptide binding; also: potency is read from the fitted curve at half-maximal effect; % is scaled to controls: 0 for no effect and ±100 for the full control effect; nearly all actives have a fitted effect of over 50% in size
Target sequence (O75164 whole entry, looked up, the tested form may be a part): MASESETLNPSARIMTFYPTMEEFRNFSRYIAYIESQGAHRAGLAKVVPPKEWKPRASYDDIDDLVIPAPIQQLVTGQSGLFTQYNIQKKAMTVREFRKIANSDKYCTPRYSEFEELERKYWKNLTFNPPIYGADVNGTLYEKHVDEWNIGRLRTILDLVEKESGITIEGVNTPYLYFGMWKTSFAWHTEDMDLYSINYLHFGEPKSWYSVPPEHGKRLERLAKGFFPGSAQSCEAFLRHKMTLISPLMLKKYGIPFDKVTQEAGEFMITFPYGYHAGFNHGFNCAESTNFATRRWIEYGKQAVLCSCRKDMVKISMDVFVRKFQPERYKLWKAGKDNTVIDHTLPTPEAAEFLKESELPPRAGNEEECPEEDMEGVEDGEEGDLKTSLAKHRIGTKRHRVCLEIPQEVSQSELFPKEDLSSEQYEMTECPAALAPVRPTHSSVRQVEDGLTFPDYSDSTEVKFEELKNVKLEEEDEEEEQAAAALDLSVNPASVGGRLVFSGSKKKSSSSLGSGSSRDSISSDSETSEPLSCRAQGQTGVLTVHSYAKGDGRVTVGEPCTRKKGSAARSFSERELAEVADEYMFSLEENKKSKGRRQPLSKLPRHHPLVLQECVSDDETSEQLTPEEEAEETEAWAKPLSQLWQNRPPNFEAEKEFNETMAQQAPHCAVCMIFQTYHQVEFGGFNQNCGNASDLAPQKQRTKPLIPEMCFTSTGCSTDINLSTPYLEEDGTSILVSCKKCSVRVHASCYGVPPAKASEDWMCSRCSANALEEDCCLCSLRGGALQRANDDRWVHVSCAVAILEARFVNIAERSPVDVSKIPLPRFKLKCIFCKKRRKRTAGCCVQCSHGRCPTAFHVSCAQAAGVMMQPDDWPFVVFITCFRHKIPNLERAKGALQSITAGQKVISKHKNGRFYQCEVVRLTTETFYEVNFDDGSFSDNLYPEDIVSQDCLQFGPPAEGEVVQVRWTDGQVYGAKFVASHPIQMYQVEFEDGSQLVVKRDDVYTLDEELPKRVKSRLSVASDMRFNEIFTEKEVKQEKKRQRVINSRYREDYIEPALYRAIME
* = called active by the depositor; [ ] = another dose, or the depositor's remark. Compounds with a hit are over-represented: about 10% of the library has one in this group of screens. Unless noted, calls follow the shape of the dose curve; as a rule, active = well fitted inhibition curve with a large enough effect; inconclusive = small, poorly fitted or top-dose-only effect; inactive = no such curve, though single readings can be large or run the other way.

For Cc1cc(C2CCCCC2)n(O)c(=O)c1 the results were BAZ2B block 79µM*, G9a inh 5%[59 µM], CtBP-E1A inh inconclusive, HP1b chromo inh 25%, Six1-Eya2 blk -1 and JMJD2A Tudor inconclusive.
CC(C)c1nn2c(=O)cc(COC(=O)c3ccccc3NC(=O)COc3ccccc3)nc2s1 was read as BAZ2B block -2%, G9a inh 11%[59 µM], HP1b chromo inh 0% and JMJD2A Tudor -17%.
For Cc1[nH]n(C(N)=S)c(=O)c1N=Nc1ccc([N+](=O)[O-])cc1Cl the results were BAZ2B block 28µM*, G9a inh 25µM*, CtBP-E1A inh 8, HP1b chromo inh inconclusive, Six1-Eya2 blk -30 and JMJD2A Tudor inconclusive.
Screening COC(=O)c1cc(S(=O)(=O)NCC2CCN(Cc3ccccc3F)CC2)c[nH]1 returned BAZ2B block -4%, G9a inh 13%, HP1b chromo inh 19%[57 µM], Six1-Eya2 blk 4 and JMJD2A Tudor -17%.
`Clc1cc(Cl)c(OCC#CI)cc1Cl` gave G9a inh -6%[12.7 µM].
`CCOc1cccc(C2/C(=C(/O)c3ccc4c(c3)CC(C)O4)C(=O)C(=O)N2Cc2ccncc2)c1` (configuration not stated) gave BAZ2B block -32%, CtBP-E1A inh 1, HP1b chromo inh -19%, Six1-Eya2 blk 4 and JMJD2A Tudor 22µM*.
`COc1ccc(N2COC3c4cccc5cccc(c45)C32)cc1` (configuration not stated) gave BAZ2B block 45µM*, G9a inh inconclusive, CtBP-E1A inh -27, HP1b chromo inh -38%, Six1-Eya2 blk inconclusive and JMJD2A Tudor 63µM*.
Cc1ccc(-c2nc(N)sc2C)cc1 was read as BAZ2B block inconclusive, G9a inh 50µM*, HP1b chromo inh 7%, Six1-Eya2 blk -3 and JMJD2A Tudor -16%.
For NC(=O)CN1CCN(c2ccccc2F)CC1 the results were BAZ2B block -6%, G9a inh -12%[12.7 µM], CtBP-E1A inh 0, HP1b chromo inh 28%, Six1-Eya2 blk 18 and JMJD2A Tudor -5%.
CCOc1ccc(C(=O)Nc2ccc(-c3nc4ccccc4[nH]3)cc2)cc1[N+](=O)[O-] was read as BAZ2B block -25%, G9a inh 6%[59 µM], CtBP-E1A inh -8, HP1b chromo inh 61%, Six1-Eya2 blk -13 and JMJD2A Tudor 79µM*.
For CCn1c(CN2CCOCC2)nc2cc(NC(=O)c3cccc([N+](=O)[O-])c3)ccc21 the results were BAZ2B block -17%, G9a inh -19%[59 µM], HP1b chromo inh 24% and JMJD2A Tudor -23%.
Screening COc1ccc(/C=N/NC(=O)Cn2nnc3ccccc32)cc1OC returned BAZ2B block -25%, G9a inh 28%[59 µM], CtBP-E1A inh 1, HP1b chromo inh 15%, Six1-Eya2 blk -25 and JMJD2A Tudor -14%.
CCOC(=O)C1C(=O)NC(SC)=C(C#N)C1c1ccccc1F (configuration not stated) was read as BAZ2B block 3%, G9a inh 15%, CtBP-E1A inh 2, HP1b chromo inh 5%, Six1-Eya2 blk 2 and JMJD2A Tudor -17%.
